# Compound activity deposited in PubChem by National Center for Advancing Translational Sciences (NCATS).
# NPC1 prom act – activates the NPC1 promoter; Huh7 NPC1 promoter luciferase reporter, 24 h; Potency, µM (top dose mostly 9.22 µM), most hits filed as activators; actives 2.4% (n = 320,000); AID 485313; note: nearly all actives have a fitted effect of over 60% in size
#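 Huh7 reporter cells (NPC1 promoter driving luciferase) are dosed with compound for 24 h at 37 °C, 5% CO2; luciferase detection reagent is then added and luminescence measured after 10 min at ambient temperature.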
# SMN2 splice enh – enhancers of SMN2 splice variant expression | Potency, µM (highest dose often 46.1 µM), actives largely listed as activators | actives 2.8% (n = 210,000) | HEK293 SMN2-luciferase splicing reporter, luminescence, 30-36 h; note: nearly all actives have a fitted effect of over 55% in size
#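 HEK293 cells carry an SMN2 […]–luciferase reporter in which exon 7 inclusion puts luciferase in frame. Cells were plated 10-12 h before compound addition, then incubated 30-36 h at 37C. ONE-Glo luminescence was read; sodium butyrate at 4.5 mM final served as control.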
# ELG1 genotoxic – induces genotoxicity in HEK293T cells with luciferase-tagged ELG1 | HEK293T ELG1-luciferase reporter, luminescence, 16 h | Potency, µM (titrated, usually from 46 µM), actives largely listed as activators | actives 1.3% (n = 330,000) | AID 504466; note: nearly all actives have a fitted effect of over 60% in size
#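 Luminescence read-out: rising ELG1-luciferase signal, reflecting elevated ELG1 protein under genetic stress, flags genotoxic compounds. Cells were treated for 16 hr at 37 °C before ONE-Glo detection.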
# Rab9 prom act – Rab9 promoter activation | Huh7 Rab9 promoter-luciferase reporter, luminescence, 24 h | Potency, µM (doses to about 9.22 µM), most hits filed as activators | actives 2.8% (n = 320,000) | AID 485297; note: nearly all actives have a fitted effect of over 60% in size
#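 Promoter activation is measured as luciferase luminescence in Huh7 cells stably transfected with a Rab9 promoter–luciferase construct, following 24 h compound exposure at 37 °C and 10 min reagent incubation at ambient temperature.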
# FLuc modulator – counter-screen for miR-21 project: firefly luciferase inhibitors or activators; purified FLuc, Km substrates, luminescence inhibition; AID 588342; Potency, µM (titrated, usually from 57.5 µM), most hits filed as inhibitors; actives 6.9% (n = 360,000); note: nearly all actives have a fitted effect of over 55% in size
# Target sequence (P08659 whole entry, looked up): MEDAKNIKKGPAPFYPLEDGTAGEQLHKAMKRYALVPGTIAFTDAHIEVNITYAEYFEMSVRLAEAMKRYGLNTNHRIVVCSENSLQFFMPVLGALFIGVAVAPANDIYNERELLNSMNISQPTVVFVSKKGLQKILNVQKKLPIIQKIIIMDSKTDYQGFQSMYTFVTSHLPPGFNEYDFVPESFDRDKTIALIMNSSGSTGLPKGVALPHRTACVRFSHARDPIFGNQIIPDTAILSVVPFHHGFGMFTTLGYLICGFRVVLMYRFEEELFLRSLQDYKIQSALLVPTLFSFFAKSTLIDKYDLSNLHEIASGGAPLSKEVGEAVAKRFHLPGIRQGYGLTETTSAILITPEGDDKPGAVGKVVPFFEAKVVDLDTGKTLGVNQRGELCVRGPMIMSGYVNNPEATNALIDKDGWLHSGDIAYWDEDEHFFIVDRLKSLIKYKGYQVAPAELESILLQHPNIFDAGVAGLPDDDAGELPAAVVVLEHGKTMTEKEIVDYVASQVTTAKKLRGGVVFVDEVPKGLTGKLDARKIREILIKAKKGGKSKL
#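 Purified P. pyralis luciferase (10nM final) with 10uM D-luciferin and 10uM ATP (Km levels) in 50mM Tris acetate pH 7.5, 10mM Mg acetate, 0.01% Tween-20, 0.05% BSA; qHTS 6-point titration, ~60 µM downward; luminescence read.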
# ELG1 DNA repair – ELG1-dependent DNA repair inhibition. HEK293T ELG1-luciferase reporter, luminescence, 16 h; DNA damage induced by 5-fluorouridine. Potency, µM (doses to about 46.1 µM), actives largely listed as inhibitors. actives 2.3% (n = 330,000). AID 504467; note: nearly all actives have a fitted effect of over 55% in size
#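 Step one: seed 2,000 cells per well. Step two: pin-transfer compound or DMSO alongside 5-fluorouridine. Step three: incubate 16 hr, 37 °C, 5% CO2. Step four: add ONE-Glo, wait 30 min, read luminescence.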
# A number is an active result; . = inactive; ? = inconclusive; / = not tested or not shown; [ ] = dose if it differs, or a comment. Shown are actives, neighbours in structure and some others; about 9.2% of the full set was active somewhere. Calls come from the whole dose curve; as a rule, active = well fitted curve in the direction sought with a large enough effect; inconclusive = small, poorly fitted or top-dose-only effect, or another doubt; inactive = no such curve, though single readings can be large; an effect the other way counts as inactive or inconclusive.
SMILES,NPC1 prom act,SMN2 splice enh,ELG1 genotoxic,Rab9 prom act,FLuc modulator,ELG1 DNA repair
O=C(Nc1ccccc1)NC1CCCCC1,.,?,.,?,?,?
C/C=C/c1ccc(OCC(=O)N(C)CC(=O)Nc2ccc(F)cc2)c(OC)c1,.,/,.,.,.,.
Cc1ccc(NC(=O)C(=O)Nc2ccc(C)cn2)nc1,.,.,?,?,.,?
COC(=O)CCN(C(=O)c1ccc(Cl)c([N+](=O)[O-])c1)c1ccccn1,.,/,.,.,.,.
COc1cc(/C=N/NC2=NCCCCC2)ccc1O,.,/,.,.,.,.
CCCSc1ncc(Cl)c(C(=O)Nc2c(C(=O)Nc3ccc(C)cc3)oc3ccccc23)n1,/,.,/,/,.,/
COc1cc2cc(/C=C/C(=O)c3ccco3)c(Cl)nc2cc1OC,.,?,.,.,.,.
Cc1ccc(NC(=O)C2=CN3CCS(=O)(=O)N=C3C=C2)cc1,/,/,.,/,/,.
COc1cc2oc3ccccc3c(=O)c2cc1OC,?,/,?,.,?,?
O=C(COC(=O)c1c(Cl)ccc(Cl)c1Cl)NC1CCS(=O)(=O)C1 (configuration not stated),.,.,.,.,.,.
COc1c(CO)cc(CO)cc(CO)c1=O,/,.,/,/,/,/
N#CC1=C(N)Oc2c(ccc3ccccc23)C1c1cccs1 (configuration not stated),.,.,18µM,.,?,?
Cc1ccn2cc(C(=O)Nc3ccccc3N3CCOCC3)nc2c1,.,.,.,.,15µM,.
O=[N+]([O-])c1cc(/C=N/O)ccc1N1CCCC1,.,.,.,.,.,.
Cn1c(/N=C/c2c[nH]c3ccccc23)nc2ccccc21,.,/,.,.,0.135µM,.
CCOC(=O)C1CCN(C(=O)c2ccc3c(c2)NC(=O)/C(=C\c2cccc(C)c2)S3)CC1,.,/,.,.,.,15µM
CCN(C(=O)COC(=O)c1cc2c(s1)CCCC2)c1c(N)n(Cc2ccccc2)c(=O)[nH]c1=O,/,/,.,/,/,.
CC(C)c1ccc(C2NC(=O)NC3=C2CCc2ccccc23)cc1 (configuration not stated),.,.,.,.,.,.
CCOC(=O)C1CCCN(C(=S)Nc2ccc(Nc3ccccc3)cc2)C1 (configuration not stated),?,11µM,.,1.4µM,.,?
O=C(Nc1ccc2c(c1)OCCO2)c1cccc(Br)c1,1.26µM,/,2.59µM,1.41µM,1.07µM,?
COC(=O)c1sccc1NC(=O)CC1C(=O)NCCN1C(=O)Nc1ccc(OCc2ccccc2)cc1 (configuration not stated),.,/,.,.,?,12µM
CC1CCc2nc(NC(=O)C3COc4ccccc4O3)sc2C1 (configuration not stated),?,.,?,?,0.536µM,?
O=C(OCc1ccccc1F)c1ccc2c(c1)-c1ccccc1C2=O,2.2µM,?,?,2.2µM,?,?
Fc1cc(F)c2nc(Nc3nc4cc5c(cc4s3)OCO5)sc2c1,?,18µM,?,?,?,?
COc1cc(OC)cc(-c2cc3ncccc3cn2)c1,.,/,.,.,?,?
SMILES,NPC1 prom act,SMN2 splice enh,ELG1 genotoxic,Rab9 prom act,FLuc modulator,ELG1 DNA repair
Cc1ccc(-n2cc(CNCCc3cscn3)c(-c3ccc(F)cc3)n2)cc1,.,/,.,.,11µM,.
O=C(NC(=S)Nc1cccc(Cl)c1N1CCCCC1)c1ccco1,.,.,.,.,.,?
O=C(Nc1ccc(Cl)cc1F)c1ccccc1Br,1.8µM,11µM,?,2.2µM,11µM,?
CCOC(=O)[C@@H]1[C@H]2COc3ccccc3[C@@H]2N2C(=O)N(c3ccc(C)cc3)C(=O)[C@]12C,.,/,.,.,.,?
Cc1ccccc1C(=O)Nc1cccc(NC(=O)c2ccccc2[N+](=O)[O-])c1,.,/,.,.,?,.
O=C(Nc1cccc(C(F)(F)F)c1)c1csc(-c2ccncc2)n1,.,.,.,.,.,?
CC(CCc1ccccc1)NC(=O)c1ccccc1 (configuration not stated),.,.,.,.,.,.
Cc1nc(C(C)NC(=O)c2cc(COc3ccc(C)c(C)c3)on2)c(C)s1 (configuration not stated),2.82µM,/,?,3.16µM,9.53µM,?
Cc1nc(NC(=O)c2cc3c(s2)CCCCC3)sc1C(=O)N(C)C,?,?,?,?,13.5µM,?
O=C1/C(=C/c2cccnc2)CCc2c1[nH]c1ccccc21,.,/,.,3.2µM,9.5µM,.
O=C(N/N=C/c1ccc(-c2ccccc2C(=O)O)o1)c1cccs1,.,.,.,.,13µM,?
C/C(=N/NC(=O)c1ccc(C)nc1)c1ccc2c(c1)CCCC2,.,.,.,.,?,?
Cc1noc2ncc(C(=O)c3cc(F)ccc3O)cc12,.,.,.,.,.,.
CN1CCN(C2=C(NS(=O)(=O)c3cccs3)C(=O)c3ccccc3C2=O)CC1,.,/,.,?,.,.
O=C(Nc1ccc(-c2nc3ccccc3s2)c(O)c1)c1ccc(Br)cc1,/,.,/,/,.,/
N#C/C(=C\c1cc([N+](=O)[O-])c(N2CCOCC2)cc1N1CCOCC1)c1nc2ccccc2[nH]1,.,.,.,.,.,20.6µM
CCOc1ccc(Nc2nn(-c3ccc(OC(F)(F)F)cc3)nc2C(C)=O)cc1,/,.,/,/,.,/
Cc1ccc(CNC(=O)c2ccc(NC(=O)c3nsc4ccccc34)cc2)cc1,/,/,/,/,6.75µM,/
O=c1[nH]c2ccccc2c2nc3ccccn3c12,?,.,?,?,16.9µM,?
Cc1ccc(-n2cc(CNCCn3nc(C)cc3C)c(-c3ccc(F)cc3)n2)cc1,.,/,.,.,27µM,?
Nc1nc(CSc2ccccn2)nc(Nc2ccccc2)n1,2.82µM,11.2µM,?,1.41µM,9.53µM,?
COc1ccccc1CCC(=O)Nc1nc2ccccc2[nH]1,?,12.6µM,?,?,13.5µM,?
COCCn1cnnc1SCC(=O)Nc1ccc(N2CCCCC2)cc1,.,/,.,.,19µM,?
CCOC(=O)CNC(=O)CSc1nc(-c2ccc(C)cc2)ns1,.,.,.,.,12µM,.
CN(Cc1nc2ccccc2c(=O)[nH]1)C(=O)COc1ccccc1Cc1ccccc1,.,/,.,.,/,.
O=C(CSc1nncn1-c1ccccc1)NC1CCCC1,.,/,.,.,.,.
O=C(Nc1ccc(N2CCCC2)cc1)c1cc2ccccc2o1,3.5µM,/,?,2µM,3µM,?
COc1ccc(-c2nc3n(c(=O)c2C#N)CCS3)cc1,.,.,.,.,.,.
c1ccc(COc2ccc(Oc3nc(N4CCCCC4)nc(N4CCOCC4)n3)nn2)cc1,.,22µM,.,.,.,?
COc1ccc(N=c2scc(-c3ccc(S(=O)(=O)N4CCOCC4)cc3)n2CCCO)cc1,.,.,.,.,.,14.6µM
